Experimental data reported in ChEMBL document CHEMBL5308504, “Tm Shift (DSF) assay results for EUbOPEN Chemogenomics Library” (2023).
“And” between values parts separate entries of the source, which are not always exact repeats. Equal entries are not always repeated.

How the values were obtained:
[1] = biological target: Bromodomain-containing protein 4 (Homo sapiens) (UniProt O60885); details: Compound concentration 20.0 uM, Protein concentration 2.0 uM, Result type QC Liability
[2] = biological target: T1, Transcription intermediary factor 1-alpha (Homo sapiens) (UniProt O15164); details: Compound concentration 20.0 uM, Protein concentration 2.0 uM, Result type QC Liability
T1 sequence (whole entry): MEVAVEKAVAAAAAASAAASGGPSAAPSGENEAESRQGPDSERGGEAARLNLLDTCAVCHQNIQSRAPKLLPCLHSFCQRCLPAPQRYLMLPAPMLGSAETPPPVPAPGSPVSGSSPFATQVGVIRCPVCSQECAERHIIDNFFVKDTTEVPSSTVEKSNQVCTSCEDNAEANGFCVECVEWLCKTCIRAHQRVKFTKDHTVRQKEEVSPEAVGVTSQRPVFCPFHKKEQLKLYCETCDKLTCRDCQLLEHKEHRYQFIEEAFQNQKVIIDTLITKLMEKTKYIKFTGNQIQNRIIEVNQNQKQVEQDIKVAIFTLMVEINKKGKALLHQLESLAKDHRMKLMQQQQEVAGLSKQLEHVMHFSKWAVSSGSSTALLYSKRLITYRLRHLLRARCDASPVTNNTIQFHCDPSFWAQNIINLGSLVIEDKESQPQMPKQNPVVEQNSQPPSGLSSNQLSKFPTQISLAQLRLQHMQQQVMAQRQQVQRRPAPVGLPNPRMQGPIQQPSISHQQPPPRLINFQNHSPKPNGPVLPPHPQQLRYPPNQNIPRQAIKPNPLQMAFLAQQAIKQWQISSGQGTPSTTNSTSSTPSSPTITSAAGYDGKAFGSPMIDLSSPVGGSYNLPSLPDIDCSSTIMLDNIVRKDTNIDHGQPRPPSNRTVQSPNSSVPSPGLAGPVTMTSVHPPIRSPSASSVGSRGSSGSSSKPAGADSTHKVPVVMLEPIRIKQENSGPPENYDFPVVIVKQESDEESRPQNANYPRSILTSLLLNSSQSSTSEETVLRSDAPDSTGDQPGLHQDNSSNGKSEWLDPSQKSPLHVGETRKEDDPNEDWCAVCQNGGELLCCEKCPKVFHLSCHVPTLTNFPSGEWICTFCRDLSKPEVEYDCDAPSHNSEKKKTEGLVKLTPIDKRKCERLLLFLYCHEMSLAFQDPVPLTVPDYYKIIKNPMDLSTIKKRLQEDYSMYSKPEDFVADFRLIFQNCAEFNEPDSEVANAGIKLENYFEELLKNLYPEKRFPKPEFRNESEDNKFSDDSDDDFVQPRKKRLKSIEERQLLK

| Compound | ΔTm [1] | ΔTm [2] |
| --- | --- | --- |
| C[C@@H]1OCC2(CCN(c3cnc(Sc4ccnc(N)c4Cl)c(N)n3)CC2)[C@@H]1N | -2.61 °C | -0.86 °C |
| CN1CCN(C(=O)c2ccc3cc2OCCOCCNc2ccn4ncc-3c4n2)CC1 | 0.71 °C | -0.01 °C |
| c1ccc(C2CCN(c3cnc4c(N5CCOCC5)nccn34)CC2)cc1 | -0.69 °C | -1.25 °C |
| COc1cc(-c2cn(C)c(=O)c3cnccc23)c(OC)cc1CN(C)C | -0.72 °C | 0.32 °C |
| CN(C)[C@H]1C[C@H](n2cnc(-c3ccc(F)cn3)c2-c2ccnc3[nH]ccc23)C1 | -2.13 °C | -2.35 °C |
| O=C1Nc2ccc(I)cc2/C1=C/c1cc(Br)c(O)c(Br)c1 | -0.9 °C | -2.17 °C |
| Cc1cc(Cn2c(N3CC4(CNC4)C3)nc3cc(Cl)cc(N4CCN(C)CC4)c32)cc(C)c1F | -0.27 °C | 0.27 °C |
| COc1ccc(S(=O)(=O)N2CCOCC2)cc1Nc1ccc2c(n1)N(C1CCN(C)CC1)[C@H](C)C(=O)N2C | -8.74 °C | -1.33 °C |
| Cc1c(CN2CCC3(CC2)CN(c2ncnc4sc(CC(F)(F)F)cc24)C3)ccc2c1cc(C#N)n2CC(N)=O | 1.17 °C | 0.7 °C |
| COc1cc(C(=O)NCCOCCOCCOCC(=O)N[C@H](C(=O)N2C[C@H](O)C[C@H]2C(=O)NCc2ccc(-c3scnc3C)cc2)C(C)(C)C)ccc1Nc1ncc(C(F)(F)F)c(Oc2cccc3c2C(=O)CC3)n1 | -0.02 °C | 2.06 °C |
| Clc1ccc(-c2nc3sccn3c2/C=N/OCc2ccc(Cl)c(Cl)c2)cc1 | -1.58 °C | -1.95 °C |
| O=C(O)c1ccc(OCCCc2ccc(OCCCCOC3CCCCC3)cc2)c(C(=O)NC2CCCC(C(=O)O)C2)c1 (configuration not stated) | 0.35 °C | 0.3 °C |
| Cc1ncsc1-c1ccc(CNC(=O)[C@@H]2C[C@@H](O)CN2C(=O)[C@@H](NC(=O)CCCCNC(=O)c2ccc(-c3ccc(N4CCN(C)CC4)c(NC(=O)c4c[nH]c(=O)cc4C(F)(F)F)c3)cc2)C(C)(C)C)cc1 | -6.12 °C | -1.25 °C |
| COc1ccc(N(C(=O)Nc2c(C)cccc2C)c2cc(Nc3ccc(N4CCN(C)CC4)cc3)ncn2)c(OC)c1 | 2.62 °C | 0.7 °C |
| C[C@@H]1Cc2c([nH]c3ccccc23)[C@@H](c2c(F)cc(/C=C/C(=O)O)cc2F)N1CC(C)(C)F | 0.36 °C | -0.62 °C |
| C[C@H]1CN(C2COC2)CCN1c1ccc(Nc2cc(-c3ccnc(N4CCn5c(cc6c5CC(C)(C)C6)C4=O)c3CO)cn(C)c2=O)nc1 | -1.88 °C | 0.42 °C |

| Compound | ΔTm [1] | ΔTm [2] |
| --- | --- | --- |
| N#CC[C@H](C1CCCC1)n1cc(-c2ncnc3[nH]ccc23)cn1 | -0.65 °C | -1.72 °C |
| CC(C)S(=O)(=O)c1ccccc1Nc1nc(N[C@@H]2CCCN(CCCCCCCNC(=O)COc3cccc4c3C(=O)N(C3CCC(=O)NC3=O)C4=O)C2)ncc1Cl (some centres not stated) | 1.89 °C | 0 °C |
| O=C(O)CCCCN(CCc1ccccc1OCc1ccc(CCc2ccccc2)cc1)Cc1ccc(C(=O)O)cc1 | -0.88 °C | 0.09 °C |
| CCCCCCCN(CCc1ccc(SC(C)(C)C(=O)O)cc1)C(=O)Nc1ccc(F)cc1F | -1.9 °C | -3.36 °C |
| COc1cc(OC)cc(-c2cc3cnc(N)nc3nc2NC(=O)NC(C)(C)C)c1 | -2.72 °C and 0.27 °C | -2.2 °C and -1.8 °C |
| CC(=O)c1c(C)c2cnc(Nc3ccc(N4CCNCC4)cn3)nc2n(C2CCCC2)c1=O | -1.52 °C and 0.07 °C | -1.97 °C and -2.09 °C |
| C[C@@H]1CCNC(=O)c2cc3ccc(C(=O)Nc4nc5ccccc5n4CCCN(C)C)cc3n21 | -0.87 °C | -0.45 °C |
| C[C@@H](COCCC(=O)N1CCN(c2ncc(C(F)(F)F)cn2)CC1)Nc1cn[nH]c(=O)c1C(F)(F)F | -1.99 °C | -0.95 °C |
| Cc1cc2ncnn2cc1Nc1ncc2c(n1)n(C1CCOCC1)c(=O)n2C | -1.59 °C | -4.66 °C |
| CC[C@@H]1C(=O)N(C)c2cnc(Nc3ccc(C(=O)NC4CCN(C)CC4)cc3OC)nc2N1C1CCCC1 | 6.02 °C | 0.07 °C |
| CC[C@H](CO)Nc1nc(Nc2cccc(-c3ccccn3)c2)c2ncn(C(C)C)c2n1 | -1.32 °C | -3.54 °C |
| COc1ccc(CC[C@@H](OC(=O)[C@H]2CCCCN2C(=O)[C@@H](c2cc(OC)c(OC)c(OC)c2)C2CCCCC2)c2cccc(OCCN3CCOCC3)c2)cc1OC | -4.83 °C | -1.63 °C |
| CCc1cc2c(cc1N1CCC(N3CCOCC3)CC1)C(C)(C)c1[nH]c3cc(C#N)ccc3c1C2=O | -2.92 °C | -0.86 °C |
| Cn1ccc(Cn2cnc(-c3ccc(F)cc3)c2-c2ccnc3[nH]ccc23)n1 | -1.68 °C | -3.2 °C |
| Cc1cc(CN(CC(=O)Nc2ccc(Cl)cc2Cl)C2CCCCC2)ccc1OCC(=O)O | -1.17 °C | -0.29 °C |
